One may read the AC50 as the concentration at which the activity in the assay is half-maximal.

Inconclusive results are not listed. Some compounds were tested as several samples or in several runs, with calls that do not always agree. The source made the active and inactive calls. The calls were made as follows, unless noted: active = hit-call score of the fitted dose curve at least 0.9, where 1 is the maximum; inactive = score below 0.9.

We go through four compounds from PubChem BioAssay (EPA / NIEHS).

Experiment [1] addresses Glucocorticoid receptor (Homo sapiens) (UniProt P04150). Description: ATG_GR_TRANS: Attagene TRANS-FACTORIAL HepG2 Assay for human Glucocorticoid Receptor (GR) (AID 2282978; active = hit-call score of the fitted dose curve at least 0.9, where 1 is the maximum;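 also: activators score as hits since higher reporter transcript over DMSO is fitted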). Conditions: HepG2 Attagene TRANS GR reporter, mRNA transcription. A digest of the protocol: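 Readout is reporter transcript from a chimeric GR-Gal4 acting on GAL4-UAS in transfected human HepG2 liver cells after 24 h exposure, quantified by RT-PCR and capillary electrophoresis. Activation fitted upward against DMSO.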

The target of experiment [2] is Bile acid receptor (Homo sapiens) (UniProt Q96RI1). The experiment in a line: ATG_FXR_TRANS: Attagene TRANS-FACTORIAL HepG2 Assay for Farnesoid X Receptor (FXR) (AID 2282979; active = hit-call score of the fitted dose curve at least 0.9, where 1 is the maximum;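 also: hits raise reporter mRNA above DMSO so AC50 marks FXR activation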). Particulars: HepG2 Attagene TRANS FXR-GAL4 reporter transcription. The procedure, abridged: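 HepG2 cells transiently transfected with reporter constructs in which a chimeric FXR-GAL4 protein drives a GAL4-UAS reporter; 24 h compound exposure. Reporter mRNA measured by RT-PCR, FAM labelling, HpaI digestion and capillary electrophoresis; gain-of-signal versus DMSO.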
Bile acid receptor (Homo sapiens), sequence (Q96RI1 whole entry, looked up, the tested form may be a part): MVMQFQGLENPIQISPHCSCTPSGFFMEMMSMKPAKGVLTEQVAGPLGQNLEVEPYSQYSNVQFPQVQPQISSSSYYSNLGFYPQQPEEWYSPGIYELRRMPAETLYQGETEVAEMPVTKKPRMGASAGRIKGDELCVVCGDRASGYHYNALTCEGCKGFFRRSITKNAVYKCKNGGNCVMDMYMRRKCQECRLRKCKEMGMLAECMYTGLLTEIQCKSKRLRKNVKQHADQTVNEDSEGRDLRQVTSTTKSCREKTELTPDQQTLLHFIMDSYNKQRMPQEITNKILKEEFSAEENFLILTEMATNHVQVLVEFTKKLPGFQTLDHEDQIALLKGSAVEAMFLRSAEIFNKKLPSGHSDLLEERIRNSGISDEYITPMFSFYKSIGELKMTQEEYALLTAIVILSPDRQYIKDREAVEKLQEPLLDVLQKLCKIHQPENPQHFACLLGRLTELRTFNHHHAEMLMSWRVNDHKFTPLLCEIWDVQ

For experiment [3], the target named is Oxysterols receptor LXR-alpha (Homo sapiens) (UniProt Q13133). The experiment in a line: ATG_LXRa_TRANS: Attagene TRANS-FACTORIAL HepG2 Assay for human Liver X Receptor alpha (LXRa) (AID 2282980; active = hit-call score of the fitted dose curve at least 0.9, where 1 is the maximum). Conditions: HepG2 Attagene TRANS reporter, LXRa transactivation. A digest of the protocol:
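HepG2 cells were transiently transfected with multiplexed reporter units driven by chimeric LXRa–GAL4 fusion proteins, then dosed for 24 h. Reporter mRNA was quantified by RT-PCR, fluorescent labelling and capillary electrophoresis; gain of signal fitted against DMSO baseline.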

For experiment [4], the target named is Hepatocyte nuclear factor 4-alpha (Homo sapiens) (UniProt P41235). The experiment in a line: ATG_HNF4a_TRANS: Attagene TRANS-FACTORIAL HepG2 Assay for human Hepatocyte Nuclear Factor 4 alpha (HNF4a) (AID 2282982; active = hit-call score of the fitted dose curve at least 0.9, where 1 is the maximum). Particulars: HepG2 HNF4a transactivation reporter, mRNA readout. The procedure, abridged: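 Activity of an exogenous HNF4a–Gal4 fusion scored as induced GAL4-UAS reporter transcripts after 24 h chemical exposure of transfected human HepG2 cells. Read-out via RT-PCR with 6-FAM labelling and capillary electrophoresis; rise over DMSO baseline.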
Hepatocyte nuclear factor 4-alpha (Homo sapiens), sequence (P41235 whole entry, looked up, the tested form may be a part): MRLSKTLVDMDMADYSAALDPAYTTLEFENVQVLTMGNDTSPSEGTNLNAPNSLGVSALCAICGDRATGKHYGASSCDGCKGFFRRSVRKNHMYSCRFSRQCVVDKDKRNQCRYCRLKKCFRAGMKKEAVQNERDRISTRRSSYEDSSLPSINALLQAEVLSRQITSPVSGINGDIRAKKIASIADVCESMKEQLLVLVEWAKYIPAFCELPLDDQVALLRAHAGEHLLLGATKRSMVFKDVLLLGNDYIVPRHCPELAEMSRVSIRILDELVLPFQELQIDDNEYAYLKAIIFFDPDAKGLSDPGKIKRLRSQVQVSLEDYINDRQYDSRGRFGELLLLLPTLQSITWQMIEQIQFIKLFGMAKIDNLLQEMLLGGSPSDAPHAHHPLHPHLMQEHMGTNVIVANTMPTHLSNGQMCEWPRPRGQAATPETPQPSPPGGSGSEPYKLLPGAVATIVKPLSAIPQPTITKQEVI

Experiment [5] in a line: ATG_M_06_TRANS: Attagene TRANS-FACTORIAL HepG2 Assay for M06 Transcription Factor (Internal Marker) (AID 2282983; active = hit-call score of the fitted dose curve at least 0.9, where 1 is the maximum). Particulars: HepG2 Attagene TRANS M06 internal marker reporter. The procedure, abridged: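 In this multiplexed HepG2 system, compounds are incubated 24 h with cells carrying GAL4-UAS reporter units. Reporter RNA is amplified and resolved by capillary electrophoresis, and induction is scored against DMSO.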

The target of experiment [6] is Nuclear receptor subfamily 4 group A member 2 (Homo sapiens) (UniProt P43354). Description: ATG_NURR1_TRANS: Attagene TRANS-FACTORIAL HepG2 Assay for human Nuclear Receptor Related Protein 1 (NURR1) (AID 2282985; active = hit-call score of the fitted dose curve at least 0.9, where 1 is the maximum). Particulars: HepG2 Attagene TRANS reporter, mRNA readout. A digest of the protocol:
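Reporter transcript induction, measured by RT-PCR with fluorescent labelling, HpaI digestion and capillary electrophoresis, after 24 hr dosing of human HepG2 cells transiently expressing an exogenous NR-Gal4 fusion with GAL4-UAS-driven reporters; DMSO as baseline.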

The target in experiment [7] is Transcriptional activator Myb (Homo sapiens) (UniProt P10242). Description: ATG_Myb_CIS: Attagene CIS-FACTORIAL HepG2 Assay for human Myeloblastosis (Myb) Proto-Oncogene Transcription Factor (AID 2282986). Conditions: HepG2 Attagene CIS-FACTORIAL Myb reporter transcription; actives raise or lower the signal. A digest of the protocol:
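Reporter mRNA is quantified by RT-PCR and capillary electrophoresis 24 h after dosing HepG2 cells transfected with cis-regulated reporter units, which track endogenous transcription factor activity. Gain and loss of signal are fitted versus DMSO baseline.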

Experiment [8] addresses Nuclear respiratory factor 1 (Homo sapiens) (UniProt Q16656). Description: ATG_NRF1_CIS: Attagene CIS-FACTORIAL HepG2 Assay for human Nuclear Respiratory Factor 1 (NRF1) Orphan Gene (AID 2282987). Conditions: HepG2 NRF1 cis-element reporter, Attagene multiplex; actives raise or lower the signal. A digest of the protocol:
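Endogenous NRF1-driven reporter transcription in transfected HepG2 cells after 24 h treatment. Readout: RT-PCR products, 6-FAM labelled and resolved by capillary electrophoresis; changes fitted both directions relative to DMSO.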

A short description of experiment [9]: ATG_NFI_CIS: Attagene CIS-FACTORIAL HepG2 Assay for human Nuclear Factor I (NFI) (AID 2282989). Conditions: HepG2 cis-regulatory reporter, NFI response element transcription; actives raise or lower the signal. A digest of the protocol: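 After transient transfection of HepG2 with cis-promoter reporter constructs and 24 h dosing, RNA is reverse-transcribed, amplified, 6-FAM end-labelled and HpaI-digested before capillary analysis. Bidirectional curve fitting against DMSO.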

In experiment [10] the target is Myc proto-oncogene protein (Homo sapiens) (UniProt P01106). Description: ATG_Myc_CIS: Attagene CIS-FACTORIAL HepG2 Assay for human Myelocytomatosis (Myc) Proto-Oncogene Transcription Factor (AID 2282990). Conditions: HepG2, Attagene cis-reporter transcription factor activity; actives raise or lower the signal. The procedure, abridged: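 HepG2, transient MRTU transfection (cis promoters, endogenous TFs); 24 h dosing; TriZol RNA → oligo(dT) RT → PCR → 6-FAM primer extension → HpaI cut → CE. Bidirectional fit vs DMSO.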
Myc proto-oncogene protein (Homo sapiens), sequence (P01106 whole entry, looked up): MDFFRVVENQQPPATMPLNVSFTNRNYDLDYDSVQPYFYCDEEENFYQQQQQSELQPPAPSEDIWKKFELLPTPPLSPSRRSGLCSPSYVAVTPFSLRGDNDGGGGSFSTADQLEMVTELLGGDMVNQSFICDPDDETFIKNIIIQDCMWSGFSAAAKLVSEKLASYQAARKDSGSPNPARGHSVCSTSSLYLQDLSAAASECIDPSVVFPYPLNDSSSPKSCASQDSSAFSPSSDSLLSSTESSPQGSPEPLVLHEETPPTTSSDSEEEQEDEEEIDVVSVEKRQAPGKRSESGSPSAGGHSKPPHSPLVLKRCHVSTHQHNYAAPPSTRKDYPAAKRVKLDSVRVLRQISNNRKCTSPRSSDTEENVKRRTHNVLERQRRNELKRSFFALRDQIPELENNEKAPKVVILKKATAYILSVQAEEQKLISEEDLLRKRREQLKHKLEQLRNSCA

Experiment [11] is described as follows: ATG_NF_kB_CIS: Attagene CIS-FACTORIAL HepG2 Assay for human Nuclear Factor Kappa B (NF-kB) (AID 2282991). Particulars: HepG2 Attagene cis-factorial NF-kB reporter mRNA; actives raise or lower the signal. A digest of the protocol:
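Readout is reporter transcript level, gain or loss versus DMSO, measured 24 h post-dose via RT-PCR, fluorescent labelling and capillary electrophoresis. Human HepG2 liver cells carried transiently transfected CIS reporter constructs reflecting endogenous factors.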

Experiment [12] is described as follows: ATG_NRF2_ARE_CIS: Attagene CIS-FACTORIAL HepG2 Assay for human Nuclear Factor Erythroid 2 Related Factor 2 (NFR2) response to Antioxidant Response Elements (ARE) (AID 2282992). Particulars: HepG2 Attagene ARE/NRF2 reporter, transcription factor activity; actives raise or lower the signal. The procedure, abridged: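 Using transiently transfected HepG2 cells exposed for 24 h, reporter mRNA levels were determined by RT-PCR with fluorescent primer extension and capillary electrophoresis, analysed for gain or loss of signal against DMSO.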

Experiment [13] can be described thus: ATG_Oct_MLP_CIS: Attagene CIS-FACTORIAL HepG2 Assay for human Octamer-Binding Transcription Factor (Oct) (AID 2282993). Particulars: HepG2 Attagene cis-factorial Oct reporter, mRNA; actives raise or lower the signal. A digest of the protocol: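 Cells of the HepG2 line express promoter-controlled reporter sequences whose mRNA levels, after 24 h treatment, are measured by RT-PCR and capillary electrophoresis. Increases and decreases are scored relative to DMSO.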

Experiment [14] has as its target Cellular tumor antigen p53 (Homo sapiens) (UniProt P04637). The experiment in a line: ATG_p53_CIS: Attagene CIS-FACTORIAL HepG2 Assay for human p53 Transcription Factor (AID 2282994). Conditions: HepG2 p53 cis-element reporter, Attagene mRNA; actives raise or lower the signal. A digest of the protocol:
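In HepG2 cells, reporter transcription units under cis-regulatory promoters were transiently introduced. Following 24 h treatment, RNA was processed to labelled, digested cDNA fragments read by capillary electrophoresis; fitting was bidirectional versus DMSO.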

A short description of experiment [15]: BSK_3C_uPAR: BioMAP Diversity Plus: 3C Assay for Urokinase-type plasminogen activator receptor (uPAR) Biomarker Activity (AID 2282998). Particulars: BioMAP 3C HUVEC, uPAR biomarker ELISA; actives raise or lower the signal. A digest of the protocol: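 Endothelial primary cells of human umbilical vein origin received test chemical; 24 h later uPAR was assayed by ELISA. Fitting was bidirectional, DMSO as negative control.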
In general terms: In an ELISA, binding on a coated surface is turned into a signal by an enzyme label.

Experiment [16] is described as follows: BSK_3C_VCAM1: BioMAP Diversity Plus: 3C Assay for Vascular cell adhesion molecule 1 (VCAM1) Biomarker Activity (AID 2282999). Particulars: BioMAP 3C HUVEC, VCAM1 ELISA, cytokine-stimulated; actives raise or lower the signal. The procedure, abridged:
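Activity fitted in both directions relative to DMSO, with ELISA measurement of the surface marker on primary HUVEC (3C) at 24 h post-treatment; parallel SRB staining (0.1% SRB, TCA-fixed, 560 nm) flagged overt cytotoxicity.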

The nature of experiment [17]: BSK_3C_TissueFactor: BioMAP Diversity Plus: 3C Assay for Tissue Factor Biomarker Activity (AID 2282997). Conditions: BioMAP 3C HUVEC, tissue factor biomarker readout; actives raise or lower the signal. The procedure, abridged: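 Readout: Tissue Factor ELISA. Cells: human primary umbilical vein endothelium. Time: 24 h after dosing. Analysis: bidirectional fit, DMSO baseline.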

A short description of experiment [18]: ATG_M_32_TRANS: Attagene TRANS-FACTORIAL HepG2 Assay for M32 Transcription Factor (Internal Marker) (AID 2282984; active = hit-call score of the fitted dose curve at least 0.9, where 1 is the maximum;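 also: transcript level of a background control reporter unit measured by RT-PCR and capillary electrophoresis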). Particulars: HepG2 Attagene TRANS M32 internal marker reporter. A digest of the protocol: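 Internal background reporter in transfected HepG2: after 24 h chemical exposure, RNA reverse-transcribed, reporter cDNA amplified, fluorescently labelled and HpaI-cut, then sized by capillary electrophoresis. Gain of signal fitted against DMSO control.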

Experiment [19] in a line: BSK_4H_Eotaxin3: BioMAP Diversity Plus: 4H Assay for Eotaxin 3 Biomarker Activity (AID 2283000).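 As to outcome: CCL26 protein level quantified by ELISA in parallel with SRB cytotoxicity check.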 Conditions: primary human endothelial cells (HUVEC); actives raise or lower the signal. The procedure, abridged:
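HUVEC, 24 h post-dose, ELISA for Eotaxin-3/CCL26. Gain or loss of signal fitted bidirectionally vs DMSO baseline.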

Nuclear respiratory factor 1 (Homo sapiens), sequence (Q16656 whole entry, looked up): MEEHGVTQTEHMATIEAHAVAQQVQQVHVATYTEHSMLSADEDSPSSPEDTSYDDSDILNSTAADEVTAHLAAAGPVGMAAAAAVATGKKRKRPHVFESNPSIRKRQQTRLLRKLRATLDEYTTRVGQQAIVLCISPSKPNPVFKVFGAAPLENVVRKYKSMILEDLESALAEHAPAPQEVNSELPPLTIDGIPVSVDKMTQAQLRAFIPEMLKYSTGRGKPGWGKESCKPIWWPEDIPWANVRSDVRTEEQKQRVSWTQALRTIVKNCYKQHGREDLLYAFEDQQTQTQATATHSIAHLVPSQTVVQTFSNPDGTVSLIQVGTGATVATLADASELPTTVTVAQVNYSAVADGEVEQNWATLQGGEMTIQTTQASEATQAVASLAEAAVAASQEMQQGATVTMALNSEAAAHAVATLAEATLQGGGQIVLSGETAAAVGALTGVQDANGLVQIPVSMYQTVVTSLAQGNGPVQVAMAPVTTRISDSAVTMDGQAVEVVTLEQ
Transcriptional activator Myb (Homo sapiens), sequence (P10242 whole entry, looked up): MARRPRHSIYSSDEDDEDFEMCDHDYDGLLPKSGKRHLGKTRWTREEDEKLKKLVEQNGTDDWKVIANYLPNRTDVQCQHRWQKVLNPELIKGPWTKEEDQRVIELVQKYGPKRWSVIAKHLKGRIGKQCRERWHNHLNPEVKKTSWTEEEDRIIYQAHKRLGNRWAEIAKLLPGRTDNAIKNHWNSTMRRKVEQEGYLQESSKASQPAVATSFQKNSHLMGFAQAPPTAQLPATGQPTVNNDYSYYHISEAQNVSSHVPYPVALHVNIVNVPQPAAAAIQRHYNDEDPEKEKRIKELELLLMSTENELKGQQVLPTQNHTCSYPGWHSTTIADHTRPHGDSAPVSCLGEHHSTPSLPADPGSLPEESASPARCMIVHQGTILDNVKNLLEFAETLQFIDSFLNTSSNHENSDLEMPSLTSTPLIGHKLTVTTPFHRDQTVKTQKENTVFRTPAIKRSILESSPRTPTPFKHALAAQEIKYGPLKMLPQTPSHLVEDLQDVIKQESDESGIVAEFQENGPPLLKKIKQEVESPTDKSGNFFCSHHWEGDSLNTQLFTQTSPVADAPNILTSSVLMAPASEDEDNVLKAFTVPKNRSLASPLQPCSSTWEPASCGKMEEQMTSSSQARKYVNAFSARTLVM
Nuclear receptor subfamily 4 group A member 2 (Homo sapiens), sequence (P43354 whole entry, looked up, the tested form may be a part): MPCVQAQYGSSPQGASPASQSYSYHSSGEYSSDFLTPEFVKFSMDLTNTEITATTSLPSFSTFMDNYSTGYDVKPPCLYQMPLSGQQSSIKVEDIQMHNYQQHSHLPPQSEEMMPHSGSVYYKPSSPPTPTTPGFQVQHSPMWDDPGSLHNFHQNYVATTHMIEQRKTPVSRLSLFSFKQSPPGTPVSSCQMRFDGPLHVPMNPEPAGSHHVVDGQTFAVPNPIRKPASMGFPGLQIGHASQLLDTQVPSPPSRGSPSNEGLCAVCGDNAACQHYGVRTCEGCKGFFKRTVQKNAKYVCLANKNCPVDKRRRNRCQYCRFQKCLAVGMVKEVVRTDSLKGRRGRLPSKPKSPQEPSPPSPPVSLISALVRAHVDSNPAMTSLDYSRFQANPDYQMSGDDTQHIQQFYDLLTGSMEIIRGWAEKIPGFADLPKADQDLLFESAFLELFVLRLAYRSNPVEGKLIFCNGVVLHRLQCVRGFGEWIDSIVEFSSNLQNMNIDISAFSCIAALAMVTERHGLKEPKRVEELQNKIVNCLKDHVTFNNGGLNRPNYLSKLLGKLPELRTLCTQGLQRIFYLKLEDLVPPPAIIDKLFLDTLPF
Oxysterols receptor LXR-alpha (Homo sapiens), sequence (Q13133 whole entry, looked up, the tested form may be a part): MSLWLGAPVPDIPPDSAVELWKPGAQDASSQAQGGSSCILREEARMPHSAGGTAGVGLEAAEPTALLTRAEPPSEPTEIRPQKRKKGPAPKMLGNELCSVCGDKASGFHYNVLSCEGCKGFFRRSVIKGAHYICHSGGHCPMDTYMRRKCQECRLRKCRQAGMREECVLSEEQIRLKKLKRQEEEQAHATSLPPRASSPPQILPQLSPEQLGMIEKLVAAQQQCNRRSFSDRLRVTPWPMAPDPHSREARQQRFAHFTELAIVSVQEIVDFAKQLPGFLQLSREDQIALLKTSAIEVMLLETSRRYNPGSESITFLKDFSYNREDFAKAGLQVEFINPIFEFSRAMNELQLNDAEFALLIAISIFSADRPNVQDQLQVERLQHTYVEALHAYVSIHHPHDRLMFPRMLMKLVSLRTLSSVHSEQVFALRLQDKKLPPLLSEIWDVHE
Glucocorticoid receptor (Homo sapiens), sequence (P04150 whole entry, looked up, the tested form may be a part): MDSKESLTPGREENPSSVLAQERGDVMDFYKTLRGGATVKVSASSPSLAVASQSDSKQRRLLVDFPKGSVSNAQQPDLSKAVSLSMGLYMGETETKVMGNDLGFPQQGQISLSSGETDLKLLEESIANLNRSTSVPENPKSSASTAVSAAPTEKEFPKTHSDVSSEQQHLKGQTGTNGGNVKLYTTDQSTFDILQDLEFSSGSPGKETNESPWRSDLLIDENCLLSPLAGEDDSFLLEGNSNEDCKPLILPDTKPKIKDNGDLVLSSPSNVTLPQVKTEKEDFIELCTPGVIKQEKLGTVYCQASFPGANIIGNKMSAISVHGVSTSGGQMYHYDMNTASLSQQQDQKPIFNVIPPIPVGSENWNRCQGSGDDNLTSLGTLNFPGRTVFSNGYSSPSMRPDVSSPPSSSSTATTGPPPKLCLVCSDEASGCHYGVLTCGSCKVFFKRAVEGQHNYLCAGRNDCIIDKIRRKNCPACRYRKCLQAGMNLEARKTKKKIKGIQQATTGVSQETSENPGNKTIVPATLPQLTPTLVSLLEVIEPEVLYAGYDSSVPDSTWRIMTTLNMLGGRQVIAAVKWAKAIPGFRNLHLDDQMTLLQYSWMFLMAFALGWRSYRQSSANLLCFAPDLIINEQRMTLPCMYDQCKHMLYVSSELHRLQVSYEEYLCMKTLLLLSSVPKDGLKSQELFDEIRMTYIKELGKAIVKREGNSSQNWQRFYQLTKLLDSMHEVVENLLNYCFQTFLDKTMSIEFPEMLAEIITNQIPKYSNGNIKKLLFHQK
Cellular tumor antigen p53 (Homo sapiens), sequence (P04637 whole entry, looked up, the tested form may be a part): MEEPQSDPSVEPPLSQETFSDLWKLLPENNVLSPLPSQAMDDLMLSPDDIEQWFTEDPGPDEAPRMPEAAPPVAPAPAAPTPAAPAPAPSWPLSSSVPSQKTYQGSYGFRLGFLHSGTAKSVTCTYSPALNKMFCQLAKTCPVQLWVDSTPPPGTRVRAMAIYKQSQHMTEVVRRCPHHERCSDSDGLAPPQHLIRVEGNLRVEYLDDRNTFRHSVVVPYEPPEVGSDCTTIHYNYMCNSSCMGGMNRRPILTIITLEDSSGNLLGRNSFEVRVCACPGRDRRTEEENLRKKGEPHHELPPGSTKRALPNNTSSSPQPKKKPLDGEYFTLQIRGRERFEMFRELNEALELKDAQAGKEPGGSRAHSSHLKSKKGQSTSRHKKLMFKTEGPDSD

As to `COP(=O)(CCC(=O)NCO)OC`, the outcome in experiment [1], in [2], in [3], in experiment [4], in [5] and in [6] was inactive. Further, the compound was classed as inactive in experiment [7], in [8], in experiment [9], in [10], in experiment [11] and in [12]. Besides, the outcome in [13], in experiment [14], in experiment [15] and in [16] was inactive.

`N#Cc1c(-c2ccc(Cl)cc2)[nH]c(C(F)(F)F)c1Br`: the result in experiment [1], in [2], in experiment [4], in experiment [6], in experiment [7] and in [8] was inactive. Moreover, the compound was classed as inactive in experiment [9], in experiment [10], in experiment [11] and in [14]. Besides, the AC50 in experiment [12] is 0.0823 µM (active); in experiment [13], 0.0675 µM (active); in experiment [17], 20 µM (active); in experiment [15], 0.469 µM (active); in [16], 6.03 µM (active).

Take `O=C(O)C(F)(OC(F)(F)C(F)(F)C(F)(F)F)C(F)(F)F` (centres undefined): the result in experiment [1], in experiment [2], in [3], in experiment [4], in experiment [5] and in experiment [18] was inactive. Further, the compound was classed as inactive in [6], in experiment [7], in [8], in experiment [9], in [10] and in experiment [11]. The outcome in experiment [12], in experiment [13], in experiment [14], in [17], in [15] and in experiment [16] was inactive. In addition, the outcome in experiment [19] was inactive. Further, the AC50 in experiment [19] is 8.11 µM (active).

As to `CCCCc1ccc(O)cc1`, the outcome in experiment [1], in experiment [2], in experiment [5], in experiment [18], in experiment [6] and in [7] was inactive. The result in [8], in [9], in experiment [10], in experiment [11], in [13] and in experiment [14] was inactive. For the same compound, the AC50 in experiment [12] is 66.7 µM (active).
